High-throughput results from PubChem.
Compounds with a hit are over-represented: about 12% of the library has one in this group of screens.
Pf growth 48h: Primary qHTS for delayed death inhibitors of the malarial parasite plastid, 48 hour incubation. Potency, µM (series often up to 28.7 µM), for inactives: at the highest dose activity change, negative = inhibition, actives largely listed as inhibitors. P. falciparum luciferase growth in erythrocytes, 48 h. 5.9% of 310,000 active; note: % is set by controls: 0 for no effect and ±100 for the full control effect
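Parasite viability was followed by luminescence of a genomically integrated firefly luciferase. Cultures held 0.1% parasitemia at 2% hematocrit (final), incubated under 5% CO2 at 37 C.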
Pf growth 96h: Primary qHTS for delayed death inhibitors of the malarial parasite plastid, 96 hour incubation | P. falciparum luciferase reporter growth, 96 h | Potency, µM (top dose mostly 28.7 µM), without a hit: at the top dose activity change, negative = inhibition, actives largely listed as inhibitors | 6.9% of 320,000 active | AID 504834, 2011; note: % is set by controls: 0 for no effect and ±100 for the full control effect
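Parasite growth measured via integrated firefly luciferase reporter in P. falciparum. Infected erythrocytes at 2% hematocrit, 0.05% parasitemia final were treated 96 hours at 37 C under 5% CO2, and luminescence was read.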
Sm TGR block: qHTS Assay for the Inhibitors of Schistosoma Mansoni Peroxiredoxins. Potency, µM (titrated, usually from 114 µM), without a hit: top-dose activity change, negative = inhibition, most hits filed as inhibitors. 3% of 360,000 active. purified TGR, DTNB reduction, TNB absorbance 405 nm. Schistosoma mansoni thioredoxin glutathione reductase (TGR), Q962Y6; note: % is set by controls: 0 for no effect and ±100 for the full control effect; nearly all actives have a fitted effect of over 60% in size
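TGR 20 nM + NADPH 100 uM (dispensed conc.), cpd preinc 15 min RT; start with NADPH (500 uM addition) then DTNB (15 mM addition). Kinetic TNB absorbance, 405 nm filter. Four-parameter Hill fit across titration.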
AmpC inh detg: qHTS Inhibitors of AmpC Beta-Lactamase (assay with detergent); AmpC hydrolysis of nitrocefin, absorbance 480 nm, 0.01% Triton; Potency, µM (titrated, usually from 114 µM), without a hit: at the highest dose activity change, negative = inhibition, most hits filed as inhibitors; AID 485294, 2010; 0.041% of 370,000 active; P00811;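 note: 0% = no-compound wells and -100% = no-enzyme wells; nearly all actives have a fitted effect of over 25% in size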
Target sequence (P00811 whole entry, looked up): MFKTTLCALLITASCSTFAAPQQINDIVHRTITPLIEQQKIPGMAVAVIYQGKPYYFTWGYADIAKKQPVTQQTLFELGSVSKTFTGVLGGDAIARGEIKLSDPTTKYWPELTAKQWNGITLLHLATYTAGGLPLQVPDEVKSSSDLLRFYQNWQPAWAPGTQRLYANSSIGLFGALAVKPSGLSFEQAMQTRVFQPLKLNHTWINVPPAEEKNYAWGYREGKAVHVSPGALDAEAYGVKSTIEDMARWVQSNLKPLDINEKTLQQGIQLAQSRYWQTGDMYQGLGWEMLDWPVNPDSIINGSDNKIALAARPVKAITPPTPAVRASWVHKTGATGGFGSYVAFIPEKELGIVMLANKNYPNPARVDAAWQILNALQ
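AmpC (5.3 nM in the dispensed reagent) in 20 mM phosphate pH 7.0 with 0.01% (detergent screen) or 0.0001% Triton X-100 was preincubated with compounds for 15 min at room temperature. Nitrocefin was then added from an 800 uM solution, and hydrolysis was followed at 480 nm.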
SARS PLpro yeast: qHTS of Yeast-based Assay for SARS-CoV PLP; 0.19% of 330,000 active; S. cerevisiae expressing SARS-CoV PLpro, growth rescue; Potency, µM (series often up to 32.9 µM), without a hit: at the highest dose activity, positive = growth rescue, most hits filed as activators; calls by dose curve; note: 0% is about no effect; nearly all actives have a fitted effect of over 55% in size
AmpC no deterg: qHTS Inhibitors of AmpC Beta-Lactamase (assay without detergent); AmpC nitrocefin hydrolysis, absorbance 480 nm, 0.0001% Triton; Potency, µM (doses to about 57.1 µM), for inactives: top-dose activity change, negative = inhibition, hits mostly inhibitors; 0.52% of 330,000 active;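 note: plate controls were no compound for no effect and no enzyme for full effect; nearly all actives have a fitted effect of over 20% in size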
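AmpC (5.3 nM in the dispensed reagent) in 20 mM phosphate pH 7.0 with 0.01% (detergent screen) or 0.0001% Triton X-100 was preincubated with compounds for 15 min at room temperature. Nitrocefin was then added from an 800 uM solution, and hydrolysis was followed at 480 nm.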
* = called active by the depositor; ? = inconclusive; · = no result shown; ! = not confirmed by another sample; [ ] = remark or other dose. Unless noted, calls come from the whole dose curve; as a rule, active = well fitted curve in the direction sought with a large enough effect; inconclusive = small, poorly fitted or top-dose-only effect, or another doubt; inactive = no such curve, though single readings can be large; an effect the other way counts as inactive or inconclusive. Potency is the fitted concentration of half-maximal effect.

SMILES	Pf growth 48h	Pf growth 96h	Sm TGR block	AmpC inh detg	SARS PLpro yeast	AmpC no deterg
Cc1cc(SCC(=O)NN)c2cc(Br)ccc2n1	15µM*	?	-11%	-7%	1%	40%
Cc1ccc(C)c(Nc2nnc(-n3nc(C)cc3C)c3ccccc23)c1	·	·	2%	0%	·	·
Cc1ccc(-n2ccc(-c3nn(-c4ccccc4)ccc3=O)n2)cc1	?	7.4µM*	-6%	-2%	-4%	6%
COc1ccc(/C=N/Nc2nc(N3CCCCC3)nc(N3CCCCC3)n2)cc1[N+](=O)[O-]	?	47%	-3%	-7%	-1%	-30%
COc1ccc(CNCc2c(C(=O)O)c(C)n(Cc3ccccc3C)c2C)cc1OC	·	·	-3%	10%	·	·
CC(C)(C)OC(=O)N[C@@H](Cc1ccccc1)C(=O)N1CCC(C(=O)NCC(=O)O)CC1	18%	21%	-17%	-1%	10%	-11%
Cc1cc2nc(/C=C/c3nc4cc(C)c(C)cc4[nH]3)[nH]c2cc1C	0.47µM*	0.33µM*	-5%	-5%	1%	-50%
CCOc1ccccc1/C=C(/NC(=O)c1ccccc1)C(=O)NC(C)c1ccccc1 (stereo not drawn)	5%	10µM*	2%	5%	-2%	-17%
CCOc1ccc(NCc2cccn2-c2nnc(N3CCC(C(=O)NCCc4ccc(OC)c(OC)c4)CC3)s2)cc1	·	·	0%	-8%	·	·
Cc1ccc(NC(=O)Nc2cccs2)cc1	56%	7.4µM*	-30%	-10%	-13%	-44%
CCC1S/C(=N/N=C/c2ccco2)N(c2ccc(F)cc2)C1=O (stereo not drawn)	-4%	?	-2%	?	3%	-13%
COc1ccccc1NC(=O)c1ccc(Br)o1	18%	-7%	1%	-1%	-13%	-25%
CCc1c(C)nc(SCC(=O)N2CCCCC2CC)[nH]c1=O (stereo not drawn)	2.1µM*	-3%	-5%	2%	1%	-11%
Cc1cc(C)c(S(=O)(=O)Nc2cccc(-c3cn4ccccc4n3)c2)c(C)c1	·	·	9%	11%	·	·
CCn1c(/C=C/c2ccccc2C)nc2ccccc2c1=O	1%	-15%	4%	1%	-1%	18%
NC(N)=Nc1ccc2[nH]c3c(c2c1)C[C@@]1(O)[C@H]2Cc4ccc(O)c5c4[C@@]1(CCN2CC1CC1)[C@H]3O5	?	-4%	0.79µM*	0%	·	-5%
Oc1c(C(c2ccccc2)N2CCC3(CC2)OCCO3)sc2nc(-c3ccco3)nn12 (stereo not drawn)	·	·	0%	-1%	·	·
CCc1ccc(N(CC)C(=O)c2sc3nc4n(c(=O)c3c2C)CCCC4)cc1	·	·	10µM*	11%	·	·
O=C(CCc1ccccc1)NC1CCS(=O)(=O)C1 (stereo not drawn)	5%	45%	0%	2%	0%	-18%
C=CCN(CC=C)C(=O)c1ccc(OC2CCN(C(C)=O)CC2)c(OC)c1	?	2.9µM*	-24%	0%	-1%	-6%
Cc1ccc(C)c2[nH]c(=O)c(CN(Cc3ccco3)C(=O)Nc3ccccc3)cc12	12µM*	?	2%	-14%	-4%	-20%
Cc1ccc(Cn2nnc3c(=O)n(Cc4cccc(C)c4)cnc32)cc1	?	-13%	4%	-2%	-4%	-6%
Cc1ccc(-c2cn3c(n2)sc2cc(C(=O)NCc4cccs4)ccc23)cc1	·	·	-9%	4%	·	·
C#CCOc1c(Cl)cc(C2C3=C(CCCC3=O)N(CC(=O)O)C3=C2C(=O)CCC3)cc1OC	-10%	-5%	-6%	-15%	0%	-17%
Cc1cccc(-c2nc3scc(CCNS(=O)(=O)c4ccc(F)c(C(F)(F)F)c4)n3n2)c1	·	·	?	1%	·	·
SMILES	Pf growth 48h	Pf growth 96h	Sm TGR block	AmpC inh detg	SARS PLpro yeast	AmpC no deterg
CC(C)(C)[C@@H]1C=C(C(=O)Nc2ccccc2)O[C@H](OCc2ccc(CO)cc2)C1	?	8.3µM*	2%	-5%	1%	22%
N#Cc1c(N)c2ccccn2c1C(=O)c1ccc(Br)cc1	?	-37%	1%	-12%	-4%	-29%
c1ccc(Cn2ncc3c(N4CCN(C(c5ccccc5)c5ccccc5)CC4)ncnc32)cc1	?	6%	45µM*	?	-2%	0%
Cc1c(NS(=O)(=O)c2ccccc2F)c(=O)n(-c2ccccc2)n1C	3%	13%	-1%	0%	3%	0%
Cc1cc(N2C(=O)C3C4CC(C(Br)C4Br)C3C2=O)no1 (stereo not drawn)	12%	-12%	-6%	-11%	7%	-17%
CCCC(=O)c1cc2c(cc1NC(=O)c1ccccc1F)OCCO2	?	12µM*	-6%	0%	-2%	-18%
Cc1ccc(C)c(NC(=S)/C(=C(\[O-])c2ccc(OC(F)F)cc2)[n+]2ccccc2)c1	?	?	-19%	-6%	1%	-31%
CC(C)C(=O)N1c2nc(-c3ccco3)nn2C2(CCCCC2)[C@@H]2CCCC[C@@H]21	·	·	-19%	1%	·	·
Oc1ccc(CNc2ccccc2)c2cccnc12	?	38%	0.25µM*	?	10µM*	-50%
Cc1ccc(NC(=O)N(Cc2ccco2)Cc2cc3cc(C)cc(C)c3nc2Cl)cc1	?	?	0%	-7%	-13%	-18%
CCCCCCC(=O)N(O)C1CC(=O)N(c2ccc(Br)cc2)C1=O (stereo not drawn)	13µM*	2%	0.71µM*	12%	-42%	-37%
CCCC1=C(C(=O)OCC)C(c2ccc(OC)c(CSc3ccccn3)c2)C(C#N)=C(N)O1 (stereo not drawn)	9.3µM*	?	32µM*	-10%	24%	-6%
Cc1cccc(NC(=O)COC(=O)CC2CCCC2)c1C	25%	9%	-1%	0%	1%	-6%
Nc1ccc(C(=O)O)c(O)c1	23%	?	3.5µM*!	1%	-3%	-25%
O=C(CCS(=O)(=O)c1ccccc1)Nc1nc2cc3c(cc2s1)OCO3	1%	-23%	10µM*	-5%	0%	-36%
